Measured values published in the supplement of paper PMC12669032.
Values without a mark were called inactive.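 Rule for the calls: active = AUC reduced over 20% with Padj below 0.05 in at least 2 of 3 replicates; inactive = otherwise.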

How the values were obtained:
Experiment in all cases: growth AUC relative to DMSO control (median of replicates) (fraction); higher = more growth (less inhibition), active = hit call of the paper
Conditions in all cases: 20 µM; 24 h
Akkermansia muciniphila = tested on: Akkermansia muciniphila
Procedure, shortened: (§1)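 OD600 was recorded every hour for 24 h in anaerobic monocultures of gut bacteria kept at 37 °C in mGAM, seeded at OD600 0.05 and given 20 µM compound in 1% DMSO. The area under each growth curve was scaled to the plate median of solvent-only wells, or to row and column medians for the industrial chemical plate. Before this step, the minimum OD was set to 0. Reported values are medians of three biological replicates run on separate days.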

Bacteroides caccae = tested on: Bacteroides caccae
Procedure, shortened: as §1

Bacteroides clarus = tested on: Bacteroides clarus
Procedure, shortened: as §1

Bacteroides dorei = tested on: Bacteroides dorei
Procedure, shortened: as §1

Bacteroides stercoris = tested on: Bacteroides stercoris
Procedure, shortened: as §1

[1] = tested on: Bacteroides thetaiotaomicron
Procedure, shortened: as §1

Bacteroides uniformis = tested on: Bacteroides uniformis
Procedure, shortened: as §1

[2] = tested on: Bifidobacterium longum subsp. longum
Procedure, shortened: as §1

Clostridium difficile = tested on: Clostridium difficile
Procedure, shortened: as §1

Collinsella aerofaciens = tested on: Collinsella aerofaciens
Procedure, shortened: as §1

With `C[C@@H](Oc1ccc(Oc2cnc3cc(Cl)ccc3n2)cc1)C(=O)O` the “growth AUC” value (Akkermansia muciniphila) was 1.07, the “growth AUC” value (Bacteroides caccae) was 0.938 and the “growth AUC” value (Bacteroides clarus) was 1.05. For the same molecule, the “growth AUC” value (Bacteroides dorei) was 1, the “growth AUC” value (Bacteroides stercoris) was 1.29 and the “growth AUC” value [1] was 0.986. The “growth AUC” value (Bacteroides uniformis) was 0.988, the “growth AUC” value [2] was 0.964 and the “growth AUC” value (Clostridium difficile) was 0.989. The “growth AUC” value (Collinsella aerofaciens) was 0.976.

In the case of `CCOc1cc(C(C)(C)C)ccc1C1COC(c2c(F)cccc2F)=N1` (stereo not given), the “growth AUC” value (Akkermansia muciniphila) is reported as 0.955, the “growth AUC” value (Bacteroides caccae) is reported as 0.941 and the “growth AUC” value (Bacteroides clarus) is reported as 1. For the same molecule, the “growth AUC” value (Bacteroides dorei) was 1.03, the “growth AUC” value (Bacteroides stercoris) was 1.23 and the “growth AUC” value [1] was 0.978. For the same molecule, the “growth AUC” value (Bacteroides uniformis) was 0.958, the “growth AUC” value [2] was 1.02 and the “growth AUC” value (Clostridium difficile) was 0.942. For the same molecule, the “growth AUC” value (Collinsella aerofaciens) was 0.987.

In the case of `CCOP(=S)(OCC)SCS(=O)C(C)(C)C` (stereo not given), the “growth AUC” value (Akkermansia muciniphila) is reported as 0.905, the “growth AUC” value (Bacteroides caccae) is reported as 0.997 and the “growth AUC” value (Bacteroides clarus) is reported as 1.02. For the same molecule, the “growth AUC” value (Bacteroides dorei) was 0.944, the “growth AUC” value (Bacteroides stercoris) was 1.08 and the “growth AUC” value [1] was 1.02. For the same molecule, the “growth AUC” value (Bacteroides uniformis) was 0.989, the “growth AUC” value [2] was 1.02 and the “growth AUC” value (Clostridium difficile) was 1. For the same molecule, the “growth AUC” value (Collinsella aerofaciens) was 0.987.

`OC(c1ccc(Cl)cc1)(c1ccc(Cl)cc1)C(Cl)(Cl)Cl` was tested, and the “growth AUC” value (Akkermansia muciniphila) was 1.07, the “growth AUC” value (Bacteroides caccae) was 0.962 and the “growth AUC” value (Bacteroides clarus) was 0.409 (active). The “growth AUC” value (Bacteroides dorei) was 0.954, the “growth AUC” value (Bacteroides stercoris) was 0.0157 (active) and the “growth AUC” value [1] was 0.379 (active). The “growth AUC” value (Bacteroides uniformis) was 0.0202 (active), the “growth AUC” value [2] was 0.973 and the “growth AUC” value (Clostridium difficile) was 1.03. The “growth AUC” value (Collinsella aerofaciens) was 0.973.

For `O=c1ccc(=O)[nH][nH]1`, the “growth AUC” value (Akkermansia muciniphila) was 1.2, the “growth AUC” value (Bacteroides caccae) was 0.973 and the “growth AUC” value (Bacteroides clarus) was 1.01. For the same molecule, the “growth AUC” value (Bacteroides dorei) was 0.989, the “growth AUC” value (Bacteroides stercoris) was 0.951 and the “growth AUC” value [1] was 1. The “growth AUC” value (Bacteroides uniformis) was 1.05, the “growth AUC” value [2] was 1.62 and the “growth AUC” value (Clostridium difficile) was 0.954. For the same molecule, the “growth AUC” value (Collinsella aerofaciens) was 0.92.

For `CN(C(=O)COc1nc2ccccc2s1)c1ccccc1`, the “growth AUC” value (Akkermansia muciniphila) was 1.06, the “growth AUC” value (Bacteroides caccae) was 0.925 and the “growth AUC” value (Bacteroides clarus) was 1.03. For the same molecule, the “growth AUC” value (Bacteroides dorei) was 0.956, the “growth AUC” value (Bacteroides stercoris) was 1.26 and the “growth AUC” value [1] was 0.96. The “growth AUC” value (Bacteroides uniformis) was 0.934, the “growth AUC” value [2] was 1.12 and the “growth AUC” value (Clostridium difficile) was 0.982. The “growth AUC” value (Collinsella aerofaciens) was 1.01.

`CC(Oc1ccc(Oc2nc3ccc(Cl)cc3o2)cc1)C(=O)O` (racemic) was tested, and the “growth AUC” value (Akkermansia muciniphila) was 0.992, the “growth AUC” value (Bacteroides caccae) was 1.05 and the “growth AUC” value (Bacteroides clarus) was 0.995. The “growth AUC” value (Bacteroides dorei) was 0.996, the “growth AUC” value (Bacteroides stercoris) was 1.25 and the “growth AUC” value [1] was 0.996. The “growth AUC” value (Bacteroides uniformis) was 0.962, the “growth AUC” value [2] was 1.03 and the “growth AUC” value (Clostridium difficile) was 0.987. The “growth AUC” value (Collinsella aerofaciens) was 1.03.

In the case of `O=C1C=C(N(Cc2ccc(Cl)nc2)CC(F)F)CO1`, the “growth AUC” value (Akkermansia muciniphila) is reported as 0.98, the “growth AUC” value (Bacteroides caccae) is reported as 0.991 and the “growth AUC” value (Bacteroides clarus) is reported as 0.991. For the same molecule, the “growth AUC” value (Bacteroides dorei) was 0.977, the “growth AUC” value (Bacteroides stercoris) was 1.25 and the “growth AUC” value [1] was 1.01. The “growth AUC” value (Bacteroides uniformis) was 0.997, the “growth AUC” value [2] was 1.01 and the “growth AUC” value (Clostridium difficile) was 0.978. For the same molecule, the “growth AUC” value (Collinsella aerofaciens) was 0.994.

With `CC(C)(C)C(=O)C(Oc1ccc(Cl)cc1)n1cncn1` (stereo not given) the “growth AUC” value (Akkermansia muciniphila) was 1.04, the “growth AUC” value (Bacteroides caccae) was 0.993 and the “growth AUC” value (Bacteroides clarus) was 1. The “growth AUC” value (Bacteroides dorei) was 1.01, the “growth AUC” value (Bacteroides stercoris) was 1.1 and the “growth AUC” value [1] was 0.999. The “growth AUC” value (Bacteroides uniformis) was 0.978, the “growth AUC” value [2] was 1.02 and the “growth AUC” value (Clostridium difficile) was 1.03. The “growth AUC” value (Collinsella aerofaciens) was 1.01.

In the case of `OC[C@@H](O)[C@H]1O[C@@H]2O[C@H](C(Cl)(Cl)Cl)O[C@@H]2[C@H]1O` (mixture of isomers), the “growth AUC” value (Akkermansia muciniphila) is reported as 0.979, the “growth AUC” value (Bacteroides caccae) is reported as 1.02 and the “growth AUC” value (Bacteroides clarus) is reported as 0.978. The “growth AUC” value (Bacteroides dorei) was 1.04, the “growth AUC” value (Bacteroides stercoris) was 0.952 and the “growth AUC” value [1] was 1.01. For the same molecule, the “growth AUC” value (Bacteroides uniformis) was 1.04, the “growth AUC” value [2] was 0.969 and the “growth AUC” value (Clostridium difficile) was 1.03. The “growth AUC” value (Collinsella aerofaciens) was 0.975.

For `ClCC(Br)CBr` (stereo not given), the “growth AUC” value (Akkermansia muciniphila) was 0.997, the “growth AUC” value (Bacteroides caccae) was 1.04 and the “growth AUC” value (Bacteroides clarus) was 0.981. For the same molecule, the “growth AUC” value (Bacteroides dorei) was 0.974, the “growth AUC” value (Bacteroides stercoris) was 0.996 and the “growth AUC” value [1] was 1. The “growth AUC” value (Bacteroides uniformis) was 0.957, the “growth AUC” value [2] was 1 and the “growth AUC” value (Clostridium difficile) was 1. The “growth AUC” value (Collinsella aerofaciens) was 0.992.

For `CC(=O)CC(c1ccco1)c1c(O)c2ccccc2oc1=O` (stereo not given), the “growth AUC” value (Akkermansia muciniphila) was 0.866, the “growth AUC” value (Bacteroides caccae) was 1.01 and the “growth AUC” value (Bacteroides clarus) was 0.957. The “growth AUC” value (Bacteroides dorei) was 1, the “growth AUC” value (Bacteroides stercoris) was 1 and the “growth AUC” value [1] was 0.98. For the same molecule, the “growth AUC” value (Bacteroides uniformis) was 0.968, the “growth AUC” value [2] was 0.95 and the “growth AUC” value (Clostridium difficile) was 1.02. For the same molecule, the “growth AUC” value (Collinsella aerofaciens) was 0.967.

For `NCP(=O)(O)O`, the “growth AUC” value (Akkermansia muciniphila) was 1.04, the “growth AUC” value (Bacteroides caccae) was 1.02 and the “growth AUC” value (Bacteroides clarus) was 1.03. The “growth AUC” value (Bacteroides dorei) was 1.03, the “growth AUC” value (Bacteroides stercoris) was 1.17 and the “growth AUC” value [1] was 0.982. For the same molecule, the “growth AUC” value (Bacteroides uniformis) was 1.02, the “growth AUC” value [2] was 1.04 and the “growth AUC” value (Clostridium difficile) was 1.06. The “growth AUC” value (Collinsella aerofaciens) was 1.05.
